Data on nine compounds can be found in PubChem BioAssay (NCI).

What all share (assay): NCI-60 one-dose screen, 48 h (100 = growth as untreated, 0 = no growth, -100 = all killed)
Test [1] concerns T-47D breast. The note with it: 10 µM unless noted.
For test [2], the system named is BT-549 breast. The note with it: 10 µM unless noted.
Test [3] has as its system MDA-MB-435 melanoma. The note with it: 10 µM unless noted.
Test [4] deals with SW-620 colon. The note with it: 10 µM unless noted.
Test [5] has as its system HCT-116 colon. The following applies: 10 µM unless noted.
Test [6] has as its system HCC-2998 colon. The note with it: 10 µM unless noted.
Test [7] has as its system KM12 colon. The following applies: 10 µM unless noted.
Test [8] concerns MCF7 breast. The note with it: 10 µM.

Where “and” joins values, the source holds several entries; their conditions need not be identical. Equal entries are not always repeated. Compounds without any hit were thinned out: in the full panel of roughly 83,000, 20% have a hit.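 Single-concentration screen, 48 h exposure, 96-well plates. Endpoint: percent growth. Below 10 = active.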 Unmarked numbers belong to inactive results. Calls of active or inactive are those of the source.

As to `O=C1c2cccnc2-c2nccc3c2c1nc1cc(Br)ccc13`, the growth in test [1] was -34.3% (active) and -63.8% (active); in test [2], -73.9% (active) and -67.8% (active); in test [3], -68.4% (active) and -94.5% (active); in test [4], -63.4% (active) and -74.8% (active); in test [5], -81.5% (active) and -68.7% (active); in test [6] it was -100% (active) and -82.7% (active). Also, the growth in test [7] is -96.7% (active) and -76.7% (active).
Turning to `O=C(Nc1ccccc1)Oc1c(Cl)c(Cl)c(Cl)c(Cl)c1Cl`, the growth in test [1] was 102% and 84.5%; in test [2] it was 98.7% and 88.5%; in test [3], 109% and 98.8%; in test [4] it was 101% and 102%; in test [5] it was 105% and 101%; in test [6], 112% and 108%. For the same compound, the growth in test [7] is 100% and 97.5%.
With `O=C1C=CC(=O)N1C1c2ccccc2-c2ccccc21`, the growth in test [1] is 73.6%; in test [3], 110%; in test [4] it was 14.7%; in test [5], 97.9%; in test [6], 114%; in test [7], 107%.
Consider `OC(CNc1ccnc2cc(Cl)ccc12)CNc1ccnc2cc(Cl)ccc12`, for which the growth was 9.13% (active) in test [1]; 85.2% in test [2]; -43.6% (active) in test [3]; -31.2% (active) in test [4]; 5.7% (active) in test [5]; 46.1% in test [6]. Moreover, in test [7], the growth was 44.5%.
Take `O=C1OCc2cccc3cccc1c23`: the growth in test [1] is 114%; in test [3], 115%; in test [4], 98.2%; in test [8] it was 86.3%; in test [5] it was 104%; in test [6], 106%. In test [7], the growth was 104%.
`Oc1c(Br)c(Br)c(O)c(Br)c1Br`: the growth in test [1] was 25.2%; in test [2], 95.3%; in test [3], 106%; in test [4], 8.91% (active); in test [5], 96.2%; in test [6], 128%. Further, in test [7], the growth was 110%.
Regarding `O=C1c2ccccc2C(=O)c2sc(Nc3ccc(Cl)cc3)nc21`, the growth in test [1] was 29.2%; in test [2] it was 75.9%; in test [3], -87.5% (active); in test [4], -40% (active); in test [5], -36.6% (active); in test [6] it was 57.6%. In test [7], the growth was 60.1%.
For `O[C@H]1[C@H]2c3cc4c(cc3CN3CCC(=C[C@@H]1O)[C@H]23)OCO4`, the growth in test [1] is 34.5%; in test [2], 71.2%; in test [3] it was 32.5%; in test [4], 30.4%; in test [5] it was 13.5%; in test [6], 18.9%. In addition, the growth in test [7] was 21.2%.
Regarding `Cc1cc2nc(CS)[nH]c2cc1C`, the growth in test [1] is 74.3%; in test [3] it was 90.9%; in test [4], 84.7%; in test [8] it was 82.9%; in test [5], 58.1%; in test [6], 102%. Also, in test [7], the growth was 88%.
